Data on 94 compounds can be found in PubChem BioAssay AID894 (National Center for Advancing Translational Sciences (NCATS), 2007).

Molecules are shown by their SMILES. Out of some 150,000 compounds screened, about 6,500 (4.3%) were called active. Inconclusive results (about 12%) are left out. The call rests on the fitted dose curve; in most records, active means well fitted inhibition curve with a large enough effect (not every such curve was filed as active); inconclusive means small, poorly fitted or top-dose-only effect, or another doubt; inactive means no such curve, though single readings can be large or run the other way. The full list was thinned out, with actives kept by preference.
On the % scale 0 is the no-effect control and ±100 the full control effect; potency means the concentration at half of the fitted maximal effect.

Sequence of 15-hydroxyprostaglandin dehydrogenase [NAD(+)] (Homo sapiens) (P15428 whole entry, looked up): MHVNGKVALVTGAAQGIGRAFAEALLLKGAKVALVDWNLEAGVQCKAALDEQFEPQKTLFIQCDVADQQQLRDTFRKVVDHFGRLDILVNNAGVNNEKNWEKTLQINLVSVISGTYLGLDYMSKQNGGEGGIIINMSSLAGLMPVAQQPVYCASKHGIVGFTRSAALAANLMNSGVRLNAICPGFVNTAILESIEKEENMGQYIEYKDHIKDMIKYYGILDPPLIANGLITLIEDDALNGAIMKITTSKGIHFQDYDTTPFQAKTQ

The test has as its target 15-hydroxyprostaglandin dehydrogenase [NAD(+)] (Homo sapiens) (UniProt P15428). The experiment in a line: qHTS Assay for Inhibitors of HPGD (15-Hydroxyprostaglandin Dehydrogenase). The conditions noted are these: purified HPGD, NADH fluorescence kinetic, PGE2 substrate; activity change, negative = inhibition: active compounds read low. An outline of the steps:
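20 nM HPGD preincubated 15 min at room temperature with compound in 50 mM Tris-HCl pH 8, 0.01% Tween 20. Started with 1 mM NAD+ and 30 uM prostaglandin E2; NADH fluorescence (360/450 nm) read 5 times over 30-s intervals, last minus first.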
A general note: qHTS replaces the single test concentration by a dilution series.
With `Cc1nnc(SCC(=O)N2CCc3ccccc3C2)s1`, the activity change, negative = inhibition is -6.45% (inactive).

`CN(C)C(=O)c1ccc2c(c1)C1C3CCC(C3)C1C(c1ccccc1)N2` (centres undefined): the activity change, negative = inhibition is -9.73% (inactive).

For `O=C1c2ccccc2C(O)N1Cc1ccccc1Cl` (centres undefined), the Potency is 12.6 µM (active).

On to `O=C(c1cccnc1)N(c1cc2sc(=O)oc2c2ccccc12)S(=O)(=O)c1ccccc1`, for which the Potency is 17.8 µM (active).

For the compound `Cc1ccc(-c2noc(-c3ccccc3C(=O)NCC3CCCO3)n2)cc1` (centres undefined), the activity change, negative = inhibition was -6.63% (inactive).

With `COc1ccc(C(=O)Nc2ncc3c(n2)-c2ccccc2CC3)cc1`, the activity change, negative = inhibition was -20.4% (inactive).

For the compound `CSCCC(Nc1ccc(S(=O)(=O)N2CCOCC2)cc1[N+](=O)[O-])C(=O)OCC(=O)N(C(C)C)C(C)C` (centres undefined), the activity change, negative = inhibition is -2.59% (inactive).

For `Cc1ccc(C)c(OCC(=O)N2CCN(C(=O)c3ccco3)CC2)c1`, the activity change, negative = inhibition is 1.99% (inactive).

With `Cn1c(-c2ccc(F)cc2)cnc1SCC(=O)NCc1ccco1`, the Potency is 31.6 µM (active).

As to `Cn1c(SCC(=O)NC2CCCCC2)nnc1-c1cc2ccccc2o1`, the activity change, negative = inhibition is -3.43% (inactive).

As to `CCc1ccc(NC(=O)c2ccc(Cn3cc([N+](=O)[O-])cn3)cc2)cc1`, the activity change, negative = inhibition is -0.318% (inactive).

Take `CC1CN(S(=O)(=O)c2ccc(C(=O)NN3CCN(C)CC3)cc2)CC(C)O1` (centres undefined): the activity change, negative = inhibition is -9.75% (inactive).

Turning to `O=C1N(c2ccc(Cl)cc2)C(c2ccc(Cl)cc2)N2CCCN12` (centres undefined), the activity change, negative = inhibition is 4.12% (inactive).

For the compound `O=C(Cc1ccc(-n2c(=O)c3sccc3n(Cc3ccc(F)cc3)c2=O)cc1)NCc1ccco1`, the activity change, negative = inhibition is -7.92% (inactive).

Regarding `O=C(COC(=O)CCCNC(=O)c1ccc(Cl)cc1)Nc1cc(Cl)ccc1Cl`, the activity change, negative = inhibition was -18.1% (inactive).

`Cc1scc(C(=O)NNC(=S)NCC(C)C)c1C`: the activity change, negative = inhibition is -5.27% (inactive).

For `COc1ccc(NC(=O)c2nc(-n3nc(C)cc3C)ccc2Cl)cc1Cl`, the activity change, negative = inhibition was -17.4% (inactive).

As for `CCCCN1C(=O)CCC(C(=O)O)C1c1ccc(OC)cc1` (centres undefined), the activity change, negative = inhibition was -3.29% (inactive).

With `C=CCn1c(CC(=O)Nc2cccc(OC)c2)nnc1SCC(=O)NC1CCCCC1`, the activity change, negative = inhibition was -4.23% (inactive).

`CC1CCN(C(=O)c2cc3nc(C4CC4)cc(C(F)(F)F)n3n2)CC1`: the Potency was 1.26 µM (active).

In the case of `Cc1onc(-c2c(Cl)cccc2Cl)c1C(=O)c1c[nH]c(C(=O)NC2CC2)c1`, the activity change, negative = inhibition was -1.05% (inactive).

As to `O=c1ccn(Cc2ccccc2Cl)cc1`, the activity change, negative = inhibition was 0.459% (inactive).

Regarding `O=C1CC(c2cccc(Cl)c2)CC(O)=C1C=Nc1ccccc1` (centres undefined), the activity change, negative = inhibition was -9.88% (inactive).

`Cc1ccc(NC(=O)CSCC(=O)N2CCOCC2)cc1`: the activity change, negative = inhibition was 2.74% (inactive).

For the compound `CC1=C[C@H]2Cc3cc(C)cc(C)c3S(=O)(=O)[C@@H]2C=C1`, the activity change, negative = inhibition was -8.5% (inactive).

In the case of `Cc1ccc(S(=O)(=O)Nc2ccc3ncccc3c2)cc1`, the activity change, negative = inhibition was -6.64% (inactive).

For `CSc1nc(C)cc(SC(C(C)=O)C(=O)Nc2ccccc2)n1` (centres undefined), the Potency is 25.1 µM (active).

Take `Cc1nn(C)c(Oc2ccccc2)c1[N+](=O)[O-]`: the activity change, negative = inhibition is -7.95% (inactive).

For the compound `CN(C)C(CNC(=O)CCCOc1ccccc1)c1ccco1` (centres undefined), the activity change, negative = inhibition is -16.9% (inactive).

Consider `COc1ccc2c(c1)O[C@@H](c1ccc3c(c1)OCO3)[C@H](OC(=O)NCc1ccco1)C2=O`, for which the activity change, negative = inhibition is -11.6% (inactive).

Turning to `CCOC(=O)c1csc(NC(=O)Nc2cccc(OC)c2)n1`, the activity change, negative = inhibition is -6.02% (inactive).

As for `CCn1nc(C)c(/C=N/NC(=O)Cc2ccc(Cl)cc2)c1C`, the activity change, negative = inhibition was -9.17% (inactive).

For the compound `COc1ccc(N(C(=O)c2cccnc2)S(=O)(=O)c2ccc3c(c2)n(C)c(=O)n3C)cc1`, the activity change, negative = inhibition is -4.39% (inactive).

Consider `CCOc1ccc(NC(=O)CCC(=O)n2nc(C)cc2C)cc1`, for which the activity change, negative = inhibition is -8.1% (inactive).

As for `Cc1ccnc(NC(=O)c2ccoc2C)c1`, the activity change, negative = inhibition is -2.58% (inactive).

Regarding `O=C(c1cccc(S(=O)(=O)N2CCOCC2)c1)N1CCOCC1`, the activity change, negative = inhibition was -2.21% (inactive).

Take `N#CC1=C(N)N(c2ccccc2)C2=C(C(=O)CCC2)C1c1ccccc1` (centres undefined): the activity change, negative = inhibition was -8.89% (inactive).

Take `CCNC(=O)NC(=O)C(C)OC(=O)C1CCN(S(=O)(=O)c2ccccc2F)CC1` (centres undefined): the activity change, negative = inhibition is -13.3% (inactive).

On to `CCOC(=O)C1=C(C)NC(=O)N(C(C)=O)C1c1ccc(Cl)cc1` (centres undefined), for which the activity change, negative = inhibition is 0.0111% (inactive).

Consider `CCOC(=O)c1sc(NC(=O)CSc2nc(C)cc(C(F)(F)F)n2)c(C#N)c1C`, for which the Potency was 3.55 µM (active).

In the case of `Cc1ccc(S(=O)(=O)C2C(=O)NC3(C)CC2c2ccccc2O3)cc1` (centres undefined), the activity change, negative = inhibition is -19.6% (inactive).

In the case of `Cc1nnc(SCC(=O)NC2CCCC2)s1`, the Potency was 28.2 µM (active).

On to `Cc1ccc(S(=O)(=O)N(NC2=NS(=O)(=O)c3ccccc32)C(=O)c2ccccc2)cc1`, for which the activity change, negative = inhibition is -7.36% (inactive).

With `CCC(C(=O)OCC(=O)Nc1ccc(C(=O)Nc2ccc(OC)cc2)cc1)c1ccccc1` (centres undefined), the activity change, negative = inhibition was -12.4% (inactive).

For the compound `CN(C)S(=O)(=O)c1cccc(C(=O)Nc2cccnc2)c1`, the activity change, negative = inhibition was -13.1% (inactive).

As to `Cc1cc(C)cc(OCC(=O)NNC(=O)CCN2C(=O)c3ccccc3C2=O)c1`, the activity change, negative = inhibition was -12.4% (inactive).

As to `C=C(C)C(=O)c1ccc(F)cc1`, the activity change, negative = inhibition is -9.12% (inactive).

Turning to `CC1CCN(c2ccc(C(=O)Nc3nnc(C4CC4)s3)cc2[N+](=O)[O-])CC1`, the activity change, negative = inhibition was -7.37% (inactive).

`COc1ccc(N2C(=O)C(O)C2c2ccc(C)cc2)cc1` (centres undefined): the activity change, negative = inhibition is -14.1% (inactive).

For the compound `COc1ccc(-n2nnnc2-c2nc3ccccc3s2)cc1`, the activity change, negative = inhibition was -14.9% (inactive).

For `CC(NC(=O)COC(=O)C1CCN(S(=O)(=O)c2ccccc2C(F)(F)F)CC1)c1ccccc1` (centres undefined), the activity change, negative = inhibition was -6.33% (inactive).

In the case of `CC(C)Oc1ccc(CCc2n[nH]c(=S)n2Cc2ccccc2)cc1`, the Potency is 10 µM (active).

As for `COc1cc(CN2CC(C)CC(C)C2)cc([N+](=O)[O-])c1O` (centres undefined), the activity change, negative = inhibition is -17.1% (inactive).

Take `CN(Cc1ccccc1)C(=O)COc1ccccc1`: the activity change, negative = inhibition is -21.3% (inactive).

As to `Fc1ccc2nc(N3CCCCC3)sc2c1`, the activity change, negative = inhibition was -12.2% (inactive).

As to `Cc1ccc(NC(=O)N2CCC(c3nc4c(nnn4Cc4c(F)cccc4Cl)c(=O)[nH]3)CC2)cc1`, the Potency was 12.6 µM (active).

As to `Cc1cc(C(C)(C)C)cc(C)c1N`, the activity change, negative = inhibition is 2.4% (inactive).

Regarding `C=CCNC(=O)CSc1nc2sc(C)c(C)c2c(=O)[nH]1`, the Potency is 14.1 µM (active).

As to `Cc1ccc(S(=O)(=O)N/N=C\c2cc3c(cc2[N+](=O)[O-])OCO3)cc1`, the activity change, negative = inhibition is -28.1% (inactive).

With `Cc1ccccc1NC(=S)Nc1cccc([N+](=O)[O-])c1`, the activity change, negative = inhibition was -3.09% (inactive).

Turning to `Cc1c(NC(=S)Nc2ccccc2)c(=O)n(-c2ccccc2)n1C`, the activity change, negative = inhibition is -3.36% (inactive).

In the case of `Cc1cnc(NC(=O)CSc2nnc(-c3ccccc3)n2Cc2ccccc2)s1`, the activity change, negative = inhibition is -9.73% (inactive).

`Cc1nnc(SCC(=O)N2CCOCC2)[nH]c1=O`: the activity change, negative = inhibition is -12.2% (inactive).

As to `Cc1cc(=O)[nH]c(SCc2cc(Cl)ccc2OC(F)F)n1`, the Potency was 14.1 µM (active).

For the compound `CCOC(=O)C1CCN(c2ccc(C(=O)O)cc2[N+](=O)[O-])CC1`, the activity change, negative = inhibition was -3.84% (inactive).

On to `COc1cccc2c(O)cc(=O)n(C)c12`, for which the activity change, negative = inhibition is -2.82% (inactive).

As to `c1nnc2c3c4c(sc3ncn12)CCC4`, the activity change, negative = inhibition was -16.5% (inactive).

Consider `COc1ccc(CC(=O)Nc2cc(S(=O)(=O)N3CCCCC3)ccc2N2CCN(C)CC2)cc1`, for which the activity change, negative = inhibition was -7.18% (inactive).

Consider `O=C(c1cc(-c2cccc(O)c2)on1)N1CCc2ccccc2C1`, for which the Potency is 25.1 µM (active).

As to `O=C(CN1C(=O)/C(=C\c2ccccc2F)SC1=S)Nc1nc2ccccc2s1`, the activity change, negative = inhibition was -21.2% (inactive).

`O=C(/C=C/c1cccc([N+](=O)[O-])c1)NCCSCc1ccco1`: the Potency is 25.1 µM (active).

As for `O=C(c1ccccc1-c1ccccc1)N1CCOCC1`, the activity change, negative = inhibition is -1.91% (inactive).

Turning to `Cc1nc(SCC(=O)c2ccccc2)c([N+](=O)[O-])[nH]1`, the activity change, negative = inhibition is -5.29% (inactive).

With `CN(C)/N=C/c1cc(Cl)cc([N+](=O)[O-])c1O`, the activity change, negative = inhibition is -18.9% (inactive).

As for `CCc1nnc(NC(=O)CCN(c2ccc(C)cc2)S(=O)(=O)c2ccccc2)s1`, the activity change, negative = inhibition is -10.2% (inactive).

On to `O=C(NCc1ccc2c(c1)OCO2)C12CC3CC(CC(C3)C1)C2`, for which the Potency is 31.6 µM (active).

Turning to `COC(=O)c1sccc1NC(=O)COc1ccc(Cl)cc1`, the activity change, negative = inhibition is -12% (inactive).

In the case of `Cc1c(Cl)cccc1NC(=O)CC1SC(=NCC2CCCO2)NC1=O` (centres undefined), the activity change, negative = inhibition is -12.3% (inactive).

Consider `Cc1ccc(Oc2ccc(N)cc2)cc1`, for which the activity change, negative = inhibition was -24% (inactive).

As for `COCC(C)NC(=O)c1ccc(Cl)c(Cl)c1` (centres undefined), the activity change, negative = inhibition was -23% (inactive).

Regarding `Cc1cc(C(=O)Nc2c(C)nn(Cc3ccccc3)c2C)on1`, the activity change, negative = inhibition is -12.9% (inactive).

Consider `O=C(Cc1ccc(-c2ccccc2)cc1)NC(c1ccccc1)c1ccccc1`, for which the Potency was 12.6 µM (active).

Turning to `O=C(C(=O)N1CCc2ccccc2C1)N1CCc2ccccc2C1`, the activity change, negative = inhibition was -4.51% (inactive).

For `N#CC1=C(SCc2ccccc2)NC(=O)C(C#N)C12CCCC2` (centres undefined), the Potency was 17.8 µM (active).

In the case of `Cc1ccc(SCCC(=O)OCC(=O)Nc2ncc(Cl)cc2Cl)cc1`, the activity change, negative = inhibition was -8.54% (inactive).

Take `CCN1C(=O)/C(=C2/Sc3ccccc3N2CCCS(=O)(=O)O)SC1=S`: the Potency was 20 µM (active).

On to `O=C(COc1cccc(F)c1)Oc1ccc(C(=O)c2ccccc2)cc1`, for which the Potency was 7.94 µM (active).

As to `COc1ccc2c(CC(=O)OCC(=O)Nc3ccccc3[N+](=O)[O-])coc2c1`, the activity change, negative = inhibition was -21.4% (inactive).

On to `C=CCNC(=S)NNC(=O)c1ccc(Br)o1`, for which the activity change, negative = inhibition was -14.9% (inactive).

For the compound `CNC(=O)CN1C(=O)c2ccccc2S1(=O)=O`, the activity change, negative = inhibition was 0.566% (inactive).

Turning to `O=C(CN1C2=NCCN2c2ccccc21)c1cccs1`, the activity change, negative = inhibition was -3.36% (inactive).

Turning to `Cc1cc(SCC(=O)NCCN2C(=O)CSC2=O)nc2ccccc12`, the activity change, negative = inhibition was -24.5% (inactive).

`CCOc1cc(C(=S)N2CCOCC2)ccc1O`: the Potency is 12.6 µM (active).

Take `C=CC1=C2C=C(C3CC3)N(CC(C)C)C=C2C(=O)C(C)(OC(=O)c2ccco2)C1=O` (centres undefined): the activity change, negative = inhibition was -3.22% (inactive).
